Test results as given in PubChem BioAssay (Tox21).
The source made the active and inactive calls. The call rests on the fitted dose curve; in most records, active means well fitted activation curve with a large enough effect in the signal ratio in the repeat runs (not every such curve was filed as active); inconclusive means weak or mixed curves, or effect the other way; inactive means no such curve, though single readings can be large or run the other way; the % refers to the signal ratio.

target: Glucocorticoid receptor (Homo sapiens) (UniProt P04150); assay: qHTS assay to identify small molecule agonists of the glucocorticoid receptor (GR) signaling pathway (AID 720691); conditions: GR-bla HeLa, beta-lactamase reporter ratio, 18 h; activation: at 62.4 µM (top of the series) unless noted
From the text: U.S. Tox21 Program National Center for Advancing Translational Sciences [NCATS] NIH Chemical Genomics Center [NCGC] U.S. Environmental Protection Agency [EPA] National Institutes of Environmental Health Sciences [NIEHS] National Toxicology Program [NTP] U.S. Food and Drug Administration [FDA] Tox21 Assay Overview: The Glucocorticoid receptor (GR) is one of the members of the nuclear receptor family of ligand-dependent transcription factors. GR plays a critical role in carbohydrate, protein and lipid metabolisms and programmed cell death. CellSensor GR-bla HeLa cell line (Invitrogen) contains a beta-lactamase reporter gene under the control of the glucocorticoid response element stably integrated into HeLa cells, a cervical cancer cell line that expresses glucocorticoid receptor. The activation of the reporter gene under culture conditions can be detected by fluorescence intensity. This cell line has been used to screen the Tox21 10K compound library and to identify the compounds that activate the GR signaling.
Tox21 Assay Protocol Summary: The GR-bla HeLa cells were dispensed at 1500 cells/6 ul/well in 1536-well black wall/clear bottom plates using a Multidrop Combi (ThermoFisher Scientific, Waltham, MA) dispenser. After the assay plates were incubated at a 37 C/5% CO2 incubator for 4 hours, 23 nL of compounds dissolved in DMSO, positive controls or DMSO only was transferred to the assay plate by a pintool station (Kalypsys, San Diego, CA). The plates were incubated at 37 C for 18 hours. After 1 uL of LiveBLAzerTM B/G FRET substrate was added using a Flying Reagent Dispenser (Aurora Discovery, San Diego, CA), the plates were incubated at room temperature for 2 hours, and fluorescence intensity was measured by an Envision plate reader (PerkinElmer, Shelton, CT).
On the % scale 0 is the no-effect control and ±100 the full control effect; potency means the concentration at half of the fitted maximal effect.

Glucocorticoid receptor (Homo sapiens), sequence (P04150 whole entry, looked up): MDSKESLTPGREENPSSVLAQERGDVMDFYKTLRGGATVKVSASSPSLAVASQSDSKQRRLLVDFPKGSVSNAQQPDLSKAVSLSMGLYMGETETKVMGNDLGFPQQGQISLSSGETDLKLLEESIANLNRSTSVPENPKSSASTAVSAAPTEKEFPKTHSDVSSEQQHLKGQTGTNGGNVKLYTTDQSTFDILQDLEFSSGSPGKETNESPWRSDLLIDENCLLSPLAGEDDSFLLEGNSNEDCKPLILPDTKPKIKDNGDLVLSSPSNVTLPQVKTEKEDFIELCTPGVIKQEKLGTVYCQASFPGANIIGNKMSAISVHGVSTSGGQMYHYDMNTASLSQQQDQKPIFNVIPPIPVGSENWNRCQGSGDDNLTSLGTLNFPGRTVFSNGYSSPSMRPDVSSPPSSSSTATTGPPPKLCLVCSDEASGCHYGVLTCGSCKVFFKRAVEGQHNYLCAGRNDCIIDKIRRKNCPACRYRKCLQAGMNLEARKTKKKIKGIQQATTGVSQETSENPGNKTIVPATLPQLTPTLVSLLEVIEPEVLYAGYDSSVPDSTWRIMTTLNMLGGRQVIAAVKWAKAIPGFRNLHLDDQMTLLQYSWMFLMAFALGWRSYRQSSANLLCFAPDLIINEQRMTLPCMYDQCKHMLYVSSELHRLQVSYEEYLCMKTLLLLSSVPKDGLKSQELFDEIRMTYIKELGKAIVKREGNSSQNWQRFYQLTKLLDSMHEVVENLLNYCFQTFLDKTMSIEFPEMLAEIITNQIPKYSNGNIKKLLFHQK

Row | SMILES | activation | Potency
1 | CC(C)(CO)[N+](=O)[O-] | -1.92% (inactive) | –
2 | CCC(=O)O[C@]1(C(=O)CCl)[C@@H](C)C[C@H]2[C@@H]3CCC4=CC(=O)C=C[C@]4(C)[C@@]3(F)[C@@H](O)C[C@@]21C | – | 0.0006 µM (active)
3 | Cc1ncc(CO)c(C=O)c1O | -5.65% (inactive) | –
4 | Nc1ccc(S(=O)(=O)Nc2ccccc2)cc1 | 0.711% (inactive) | –
5 | c1ccc(-c2ccccn2)nc1 | 12.3% (inactive) | –
6 | C[C@@H]1C[C@H]2O[C@@]3(O[C@@H]2C(C)(C)O)[C@H](O)[C@@]2(C)[C@@H]4CC[C@H]5C(C)(C)[C@@H](O[C@@H]6OC[C@@H](O)[C@H](O)[C@H]6O)CC[C@@]56C[C@@]46CC[C@]2(C)[C@@H]13 | -4.32% (inactive) | –
7 | C=C1C(=C/C=C2\CCC[C@]3(C)[C@@H]([C@H](C)/C=C/[C@@H](O)C4CC4)CC[C@@H]23)C[C@@H](O)C[C@@H]1O | -14.4% (inactive) | –
8 | CCN(CC)CCNc1ccc(CNC=O)c2sc3ccc(OC)cc3c(=O)c12 | – | 49 µM [inconclusive] (active)
9 | O=C1C(O)=C(O)C(=O)C(O)=C1O | -0.924% (inactive) | –
10 | CCO[Si](CCCCl)(OCC)OCC | 0.219% (inactive) | –
11 | CN1C[C@H]2c3ccccc3Oc3ccc(Cl)cc3[C@@H]2C1 | -4.76% (inactive) | –
12 | C/C=C/C=C/CO | -2.05% (inactive) | –
13 | NCCCN1CCOCC1 | -0.289% (inactive) | –
14 | CCCCCCCC/C=C\CCCCCCCC(=O)OCC | 0.837% (inactive) | –
15 | Nc1ccccc1S(=O)(=O)c1ccccc1 | 2.75% (inactive) | –
16 | CCCCCCc1ccc(-c2ccc(C#N)cc2)cc1 | 0.803% (inactive) | –
17 | CCCCC(CC)COC(=O)CCCCCCCCC(=O)OCC(CC)CCCC (stereo not given) | 1.31% (inactive) | –
18 | C#CCN(C)CCCOc1ccc(Cl)cc1Cl | -2.09% (inactive) | –
19 | N=c1ccn2c(n1)O[C@H]1[C@H](O)[C@@H](CO)O[C@H]12 | – | inactive
20 | CC(=O)c1cccc([N+](=O)[O-])c1 | 2.21% (inactive) | –

Row | SMILES | activation | Potency
21 | CC1CCC(=O)C1=O (stereo not given) | 0.228% [at 79.2 µM] (inactive) | –
22 | CC[N+](C)(CC)CCOC(=O)C(O)(c1ccccc1)C1CCCCC1 (stereo not given) | 0.604% (inactive) | –
23 | CCCCc1ncc(/C=C(\Cc2cccs2)C(=O)O)n1Cc1ccc(C(=O)O)cc1 | 0.125% (inactive) | –
24 | OC[C@H]1O[C@@H](OCCc2ccc(O)cc2)[C@H](O)[C@@H](O)[C@@H]1O | -0.0144% (inactive) | –
25 | COc1ccc(S(=O)(=O)N2C(=O)[C@@](c3ccccc3OC)(N3C[C@H](O)C[C@H]3C(=O)N(C)C)c3cc(Cl)ccc32)c(OC)c1 | -13.3% (inactive) | –
26 | CCO[C@H](Cc1ccc(OCCc2ccc(OS(C)(=O)=O)cc2)cc1)C(=O)O | 0.0258% (inactive) | –
27 | CCOC(=O)c1cccnc1 | 1.24% (inactive) | –
28 | C=C(C)C(=O)OCCOCC | -0.676% [at 79.2 µM] (inactive) | –
29 | C[Si](C)(CCCN)O[Si](C)(C)CCCN | -3.91% (inactive) | –
30 | COCC(C)OC(C)=O (stereo not given) | -1.71% (inactive) | –
31 | Cc1oc(-c2ccccc2)nc1CCOc1cccc2c1ccn2CCC(=O)O | -7.68% (inactive) | –
32 | Cc1[nH]c(C)c(Cl)c(=O)c1Cl | -1.44% (inactive) | –
33 | COc1ccc(C(=O)c2ccc(OC)cc2O)c(O)c1 | -5.59% [at 79.2 µM] (inactive) | –
34 | CCCCCCCN | -1.08% [at 79.2 µM] (inactive) | –
35 | CC(CSC(=O)c1ccccc1)C(=O)N1C[C@@H](Sc2ccccc2)C[C@H]1C(=O)O (stereo not given in full) | -0.206% (inactive) | –
36 | COc1cc2nc(N(C)CCCNC(=O)C3CCCO3)nc(N)c2cc1OC (stereo not given) | 0.412% [at 29.2 µM] (inactive) | –
37 | Nc1ncn([C@H]2C[C@H](O)[C@@H](CO)O2)c(=O)n1 | 0.172% (inactive) | –
38 | CCOC(=O)C(F)(F)F | 0.544% (inactive) | –
39 | CC(C)C[C@H]1C(=O)N2CCC[C@H]2[C@]2(O)O[C@](NC(=O)[C@@H]3C=C4c5cccc6[nH]c(Br)c(c56)C[C@H]4N(C)C3)(C(C)C)C(=O)N12 | – | inactive
40 | Nc1cccc(S(=O)(=O)c2cccc(N)c2)c1 | -0.644% (inactive) | –
